Measured values from the supplement of paper PMC12494721.
Counter-ions that a name gives are not always drawn.

Legend:
Conditions in all cases: incubation time: 27 h, anaerobic, 37 °C;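 for the amine columns active = adjusted P below 0.05 in both replicates with a change the same way and a mean fold change under 0.8 or over 1.25; inactive = the rest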
[1] = system: Clostridium sporogenes DSM 1664; assay: growth (OD595) fold change vs plate DMSO controls (fold change (ratio)); higher = more growth
Method in brief: (§1)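 The measure reported is growth, taken as fold change against the median of DMSO controls on the same plate. Anaerobic mGAM cultures in 96-well plates (27 h, 37 °C) were read at 595 nm, blank-subtracted, corrected for compound background using 20 µM compound solutions in water, and multiplied by a calibration factor of 5 to give OD. Any fold change above 1.5 became NA, and 2 biological replicates were averaged.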

Escherichia coli IAI1 [2] = assay: as above
Method in brief: as §1

[3] = system: Klebsiella aerogenes DSM 30053; assay: as above
Method in brief: as §1

[4] = system: Ruminococcus gnavus DSM 108212; assay: as above
Method in brief: as §1

[5] = system: Klebsiella aerogenes DSM 30053; assay: fold change of Histamine concentration vs plate DMSO controls (fold change (ratio)); higher = more amine produced, active = hit call of the paper (significant change in both replicates, either direction)
Method in brief: (§2)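 Using LC–triple-quadrupole MS with dynamic MRM, amines were quantified against external calibration curves and corrected for drift within each batch. Samples were whole anaerobic mGAM cultures of four gut strains, grown 27 h at 37 °C from OD 0.1 before 1:1 dilution, extracted with cold acetonitrile/methanol containing 0.1% formic acid and centrifuged. Compounds were present at 20 µM final (sweeteners at 50 µM final). The numbers are fold changes versus plate DMSO controls, each the mean of 2 biological replicates.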

[6] = system: Clostridium sporogenes DSM 1664; assay: fold change of Tryptamine concentration vs plate DMSO controls (fold change (ratio)); higher = more amine produced, active = hit call of the paper (significant change in both replicates, either direction)
Method in brief: as §2

[7] = system: Ruminococcus gnavus DSM 108212; assay: as above
Method in brief: as §2

Escherichia coli IAI1 [8] = assay: fold change of Putrescine concentration vs plate DMSO controls (fold change (ratio)); higher = more amine produced, active = hit call of the paper (significant change in both replicates, either direction)
Method in brief: as §2

[9] = system: Klebsiella aerogenes DSM 30053; assay: as above
Method in brief: as §2

Escherichia coli IAI1 [10] = assay: fold change of Cadaverine concentration vs plate DMSO controls (fold change (ratio)); higher = more amine produced, active = hit call of the paper (significant change in both replicates, either direction)
Method in brief: as §2

[11] = system: Klebsiella aerogenes DSM 30053; assay: as above
Method in brief: as §2

[12] = system: Ruminococcus gnavus DSM 108212; assay: fold change of 2-Phenylethylamine concentration vs plate DMSO controls (fold change (ratio)); higher = more amine produced, active = hit call of the paper (significant change in both replicates, either direction)
Method in brief: as §2

Row | Structure (SMILES) | growth [1] | growth (Escherichia coli IAI1 [2]) | growth [3] | growth [4] | fold change of Histamine concentration [5] | fold change of Tryptamine concentration [6] | fold change of Tryptamine concentration [7] | fold change of Putrescine concentration (Escherichia coli IAI1 [8]) | fold change of Putrescine concentration [9] | fold change of Cadaverine concentration (Escherichia coli IAI1 [10]) | fold change of Cadaverine concentration [11] | fold change of 2-Phenylethylamine concentration [12]
1 | CN(C)CCOC(c1ccccc1)c1ccccc1.Cn1c(=O)c2[nH]c(Cl)nc2n(C)c1=O [Dimenhydrinate] (20 µM) | 0.99 | 0.985 | 0.954 | 1.06 | 1.05 (inactive) | 1.02 (inactive) | 1.02 (inactive) | 0.995 (inactive) | 1.01 (inactive) | 0.985 (inactive) | 0.985 (inactive) | 1.03 (inactive)
2 | CCCNC(C)(C)COC(=O)c1ccccc1 [Meprylcaine hydrochloride] (20 µM) | 0.985 | 1.02 | 0.991 | 1.17 | 1.02 (inactive) | 1.01 (inactive) | 1.04 (inactive) | 1.01 (inactive) | 1 (inactive) | 1.04 (inactive) | 0.991 (inactive) | 1.01 (inactive)
3 | COc1c(O[C@@H]2O[C@H](CO)[C@@H](O)[C@H](O)[C@H]2O)cc2c(c1OC)-c1ccc(SC)c(=O)cc1[C@@H](NC(C)=O)CC2 [Thiocolchicoside] (20 µM) | 0.996 | 1 | 0.975 | 0.686 | 1.1 (inactive) | 1.01 (inactive) | 1.02 (inactive) | 1.01 (inactive) | 1.02 (inactive) | 1 (inactive) | 0.991 (inactive) | 1.01 (inactive)
4 | CN[C@H]1CC[C@@H](c2ccc(Cl)c(Cl)c2)c2ccccc21 [Sertraline] (20 µM) | 1.13 | 1.01 | 1.02 | 0.975 | 0.995 (inactive) | 1.01 (inactive) | 0.902 (inactive) | 1.03 (inactive) | 1 (inactive) | 1.1 (inactive) | 0.996 (inactive) | 1.02 (inactive)
5 | CCOC(=O)[C@H](CCc1ccccc1)N[C@H]1CS[C@H](c2cccs2)CN(CC(=O)O)C1=O [Temocapril hydrochloride] (20 µM) | 1.1 | 1.05 | 1.08 | 1.05 | 0.959 (inactive) | 0.989 (inactive) | 0.991 (inactive) | 0.997 (inactive) | 1.03 (inactive) | 1.04 (inactive) | 1.01 (inactive) | 1.01 (inactive)
6 | N=C(N)N1CCc2ccccc2C1 [Debrisoquin sulfate] (20 µM) | 1.11 | 1 | 1.02 | 1.13 | 1.01 (inactive) | 1.03 (inactive) | 1.02 (inactive) | 1.03 (inactive) | 1 (inactive) | 0.999 (inactive) | 0.993 (inactive) | 1.05 (inactive)
7 | Cn1cc(C(=O)Nc2ccccc2-c2cc(F)c(F)c(F)c2)c(C(F)F)n1 (20 µM) | 1.04 | 0.97 | 0.98 | 0.98 | 1.02 (inactive) | 1.03 (inactive) | 0.986 (inactive) | 1.02 (inactive) | 1.02 (inactive) | 1.01 (inactive) | 0.989 (inactive) | 0.966 (inactive)
8 | CN(C)CCCOc1nn(Cc2ccccc2)c2ccccc12 [Benzydamine hydrochloride] (20 µM) | 1.1 | 0.95 | 0.978 | 1.04 | 1.05 (inactive) | 0.95 (inactive) | 0.986 (inactive) | 0.983 (inactive) | 1.03 (inactive) | 0.967 (inactive) | 1.01 (inactive) | 0.92 (inactive)
9 | C=CC[N@@+]12CC[C@@]34c5ccccc5N5/C=C6/[C@H]7C[C@H]8[C@@]9(CC[N@@+]8(CC=C)C/C7=C/CO)c7ccccc7N(/C=C(/[C@@H](C[C@@H]31)/C(=C\CO)C2)[C@H]54)[C@@H]69 [Alcuronium chloride] (20 µM) | 1.09 | 0.982 | 1.01 | 1.26 | 1.04 (inactive) | 1.03 (inactive) | 1.05 (inactive) | 1.12 (inactive) | 0.99 (inactive) | 0.915 (inactive) | 1.02 (inactive) | 1.07 (inactive)
10 | O=C(O)C[C@H](O)C[C@H](O)/C=C/c1c(C2CC2)nc2ccccc2c1-c1ccc(F)cc1 [Pitavastatin calcium] (20 µM) | 1.08 | 1.01 | 0.996 | 1.12 | 1.03 (inactive) | 0.992 (inactive) | 0.997 (inactive) | 1.01 (inactive) | 1.01 (inactive) | 1 (inactive) | 0.997 (inactive) | 1.04 (inactive)
11 | NC(=O)Cc1cccc(C(=O)c2ccccc2)c1N [Nepafenac] (20 µM) | 1.01 | 1.03 | 1.06 | 1.09 | 0.929 (inactive) | 1.04 (inactive) | 1.06 (inactive) | 0.989 (inactive) | 0.993 (inactive) | 0.962 (inactive) | 1.04 (inactive) | 1.11 (inactive)
12 | C[N+]1(C)CCC(=C(c2ccccc2)c2ccccc2)CC1 [Diphemanil methylsulfate] (20 µM) | 1.04 | 1.02 | 1.07 | 0.984 | 0.94 (inactive) | 1.17 (inactive) | 1.01 (inactive) | 0.958 (inactive) | 0.962 (inactive) | 1.02 (inactive) | 1.02 (inactive) | 1.06 (inactive)
13 | CCC(C)(C)c1ccc(CC(C)CN2C[C@@H](C)O[C@@H](C)C2)cc1 (stereo not given in full) [Amorolfine hydrochloride] (20 µM) | 1.07 | 0.995 | 1.01 | 0.849 | 1.01 (inactive) | 0.989 (inactive) | 0.868 (inactive) | 1.03 (inactive) | 1 (inactive) | 1.02 (inactive) | 0.997 (inactive) | 0.88 (inactive)
14 | COc1ccc(/C=C/C(=O)Nc2ccccc2C(=O)O)cc1OC [Tranilast] (20 µM) | 1.04 | 1.07 | 1.19 | 1.08 | 0.89 (inactive) | 0.993 (inactive) | 1.01 (inactive) | 0.977 (inactive) | 0.994 (inactive) | 0.995 (inactive) | 1.02 (inactive) | 0.981 (inactive)
15 | CN(C(=O)CN(CCO)CC(=O)N(C)C(C)(C)Cc1ccccc1)C(C)(C)Cc1ccccc1 [Oxethazaine] (20 µM) | 1.23 | 1.05 | 1 | 0.384 | 0.971 (inactive) | 0.918 (inactive) | 0.602 (active) | 1.1 (inactive) | 1 (inactive) | 1.01 (inactive) | 0.988 (inactive) | 0.728 (active)
16 | Nc1ccc(/N=N/c2ccccc2)c(N)n1 [Phenazopyridine hydrochloride] (20 µM) | 1.12 | 0.985 | 0.982 | 1.06 | 0.998 (inactive) | 0.991 (inactive) | 1.02 (inactive) | 0.969 (inactive) | 0.986 (inactive) | 1.02 (inactive) | 0.994 (inactive) | 0.969 (inactive)
17 | CC(=O)[C@H]1CC[C@H]2[C@@H]3CCC4=CC(=O)CC[C@]4(C)[C@H]3CC[C@]12C [Progesterone] (20 µM) | 1.08 | 1.02 | 1.05 | 0.651 | 0.893 (inactive) | 1.04 (inactive) | 0.981 (inactive) | 1.07 (inactive) | 0.961 (inactive) | 1.03 (inactive) | 1.02 (inactive) | 0.95 (inactive)
18 | COc1ccc([C@@H]2CC(=O)c3c(O)cc(O[C@@H]4O[C@H](CO[C@@H]5O[C@@H](C)[C@H](O)[C@@H](O)[C@H]5O)[C@@H](O)[C@H](O)[C@H]4O)cc3O2)cc1O [Hesperidin] (20 µM) | 1.12 | 1.05 | 1.06 | 0.984 | 0.921 (inactive) | 1.26 (active) | 1.01 (inactive) | 1.01 (inactive) | 0.934 (inactive) | 0.986 (inactive) | 1.02 (inactive) | 0.982 (inactive)
19 | CCN(CC)CCc1nc(-c2ccccc2)no1 [Oxolamine citrate salt] (20 µM) | 1.13 | 0.976 | 0.968 | 1.01 | 1.04 (inactive) | 1.04 (inactive) | 1.03 (inactive) | 0.967 (inactive) | 1.01 (inactive) | 1.02 (inactive) | 0.987 (inactive) | 1.03 (inactive)
20 | COC(=O)[C@H]1[C@H]2C[C@@H]3c4[nH]c5cc(OC)ccc5c4CCN3C[C@H]2C[C@@H](OC(=O)c2cc(OC)c(OC)c(OC)c2)[C@@H]1OC [Reserpine] (20 µM) | 1.21 | 0.987 | 1.02 | 1.01 | 0.943 (inactive) | 1.07 (inactive) | 1.04 (inactive) | 0.935 (inactive) | 0.983 (inactive) | 0.966 (inactive) | 1.01 (inactive) | 1.07 (inactive)
21 | CN1CCC[C@@H]1CCO[C@](C)(c1ccccc1)c1ccc(Cl)cc1 [Clemastine fumarate] (20 µM) | 1.2 | 1.02 | 1.09 | 0.749 | 0.843 (inactive) | 1 (inactive) | 0.851 (inactive) | 1.06 (inactive) | 0.975 (inactive) | 1.12 (inactive) | 1.03 (inactive) | 0.886 (inactive)
22 | Cc1cccc(C)c1NC(=O)CN1CCN(CCCC(c2ccc(F)cc2)c2ccc(F)cc2)CC1 [Lidoflazine] (20 µM) | 0.947 | 1 | 1.05 | 1.22 | 1.01 (inactive) | 1.04 (inactive) | 0.863 (inactive) | 1.09 (inactive) | 1 (inactive) | 0.995 (inactive) | 0.996 (inactive) | 0.906 (inactive)
23 | CC(=O)N(CC(C)C(=O)O)c1c(I)cc(I)c(N)c1I (stereo not given) [Iocetamic acid] (20 µM) | 0.863 | 1.01 | 0.986 | 0.975 | 1.04 (inactive) | 1.05 (inactive) | 0.971 (inactive) | 1.09 (inactive) | 1 (inactive) | 0.988 (inactive) | 0.987 (inactive) | 0.924 (inactive)
24 | CC(c1cc2ccccc2s1)N(O)C(N)=O (stereo not given) [Zileuton] (20 µM) | 1.11 | 0.91 | 0.978 | 1.01 | 1.06 (inactive) | 0.987 (inactive) | 1.03 (inactive) | 0.86 (inactive) | 1.01 (inactive) | 1 (inactive) | 0.98 (inactive) | 1.07 (inactive)
25 | Cc1onc(-c2ccccc2)c1-c1ccc(S(N)(=O)=O)cc1 [Valdecoxib] (20 µM) | 0.979 | 0.98 | 0.973 | 0.87 | 1.08 (inactive) | 0.955 (inactive) | 0.961 (inactive) | 1.07 (inactive) | 0.983 (inactive) | 1.03 (inactive) | 0.972 (inactive) | 0.92 (inactive)
